Data reported in PubChem BioAssay (Tox21).
Where “and” joins values, the source holds several entries; their conditions need not be identical. Identical values can stand only once. Inconclusive results are not listed. More than one record can exist for a structure, and the calls need not agree. Calls of active or inactive are those of the source. Calls come from the whole dose curve; as a rule, active = well fitted inhibition curve with a large enough effect in the repeat runs; inconclusive = weak or mixed curves; inactive = no such curve, though single readings can be large or run the other way.
% is set by controls: 0 for no effect and ±100 for the full control effect; potency is the fitted concentration of half-maximal effect.

These compounds were tested against Aromatase (Homo sapiens) (UniProt P11511) (assay: qHTS assay to identify aromatase inhibitors (AID 743083; note: nearly all actives have a fitted effect of over 55% in size)). Conditions: MCF-7 aro ERE, testosterone-driven ERE luciferase, 24 h; series mostly up to 70.3 µM; activity, negative = inhibition: at the top concentration.
Sequence of Aromatase (Homo sapiens) (P11511 whole entry, looked up): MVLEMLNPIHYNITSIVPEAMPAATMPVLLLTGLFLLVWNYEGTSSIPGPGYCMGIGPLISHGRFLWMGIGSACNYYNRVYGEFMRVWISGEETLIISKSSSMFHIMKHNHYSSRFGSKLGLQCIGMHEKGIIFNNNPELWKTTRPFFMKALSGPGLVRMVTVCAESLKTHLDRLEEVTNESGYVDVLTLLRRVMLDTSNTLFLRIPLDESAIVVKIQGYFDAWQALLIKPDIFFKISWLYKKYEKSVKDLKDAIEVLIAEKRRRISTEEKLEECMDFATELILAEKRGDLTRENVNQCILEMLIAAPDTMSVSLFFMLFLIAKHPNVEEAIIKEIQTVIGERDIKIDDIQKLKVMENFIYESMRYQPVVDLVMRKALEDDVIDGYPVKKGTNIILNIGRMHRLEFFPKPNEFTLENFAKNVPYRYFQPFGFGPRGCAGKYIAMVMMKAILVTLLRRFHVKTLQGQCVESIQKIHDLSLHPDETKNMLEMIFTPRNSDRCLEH
For `Cc1ccc(-n2nc(C(C)(C)C)cc2NC(=O)Nc2ccc(OCCN3CCOCC3)c3ccccc23)cc1`, the “activity, negative = inhibition” value was -20.6% (inactive).
In the case of `CCCCCCCCOC(=O)c1ccc(O)cc1`, the Potency is reported as 21.6 µM (active) and 54.5 µM (active).
For `O=C1C=CC(=O)N1`, the Potency was 8.86 µM (active).
For `CCc1cc(SCc2sc(-c3ccc(C(F)(F)F)cc3)nc2CN2CCN(c3ccc(OC)cc3)CC2)ccc1OCC(=O)O`, the Potency was 54.5 µM (active).
In the case of `CC(C)(C)NC(=O)[C@@H]1C[C@@H]2CCCC[C@@H]2CN1C[C@@H](O)[C@H](Cc1ccccc1)NC(=O)[C@H](CC(N)=O)NC(=O)c1ccc2ccccc2n1`, the Potency is reported as 29.8 µM (active) and 31 µM (active).
In the case of `CC(C)CCCCCCCCCCCCCCC(=O)O`, the “activity, negative = inhibition” value is reported as -26.1% (inactive).
`Cc1ccc(O)c(C(C)(C)C)c1` was tested, and the Potency was 15.3 µM (active) and inactive.
In the case of `CCCCc1oc2ccc(NS(C)(=O)=O)cc2c1C(=O)c1ccc(OCCCN(CCCC)CCCC)cc1`, the Potency is reported as 29.8 µM (active).
`Cc1cccc(CN2CCN(C(c3ccccc3)c3ccc(Cl)cc3)CC2)c1` (centres undefined) was tested, and the “activity, negative = inhibition” value was -10.9% [at 32.5 µM] (inactive).
`O=C(Nc1cccc(Cl)c1)OCC#CCCl` was tested, and the Potency was 21.7 µM (active).
`Cc1onc(-c2c(Cl)cccc2Cl)c1C(=O)N[C@@H]1C(=O)N2[C@@H]1SC(C)(C)[C@@H]2C(=O)O` was tested, and the “activity, negative = inhibition” value was -12.8% (inactive).
In the case of `CCCN(CCC)c1c([N+](=O)[O-])cc(C(F)(F)F)c(N)c1[N+](=O)[O-]`, the Potency is reported as 15.3 µM (active).
With `Oc1c(Cl)cc(Cl)c2cccnc12` the Potency was 11.9 µM (active).
For `Oc1cccc(-c2c3nc(c(-c4cccc(O)c4)c4ccc([nH]4)c(-c4cccc(O)c4)c4nc(c(-c5cccc(O)c5)c5ccc2[nH]5)CC4)C=C3)c1`, the Potency was “inactive and 26.6 µM (active)”.
